# Compound activity as filed in PubChem.
# A selection: hits, their analogues and other compounds. The true share with any hit is near 27%.
# sEH inhibitor – inhibitors of human soluble epoxide hydrolase | P34913 | recombinant human sEH enzymatic activity assay | inhibition, % at 2 µM | 91,000 compounds, 0.34% hits | AID 707; in the data active = inhibition above about 80%
# CYP2C9 activ – increases human cytochrome P450 2C9 activity; P11712; recombinant CYP2C9, luciferin-H conversion, luminescence; stronger effect = higher value; factor 1 = untreated enzyme, 0 = blocked; activation factor at 5 µM; 96,000 compounds, 1.4% hits;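 active = activation factor of 2 or more for CYP2C9 at a 5 µM dose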;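 also: 0 = sulfaphenazole-blocked wells and 1 = vehicle-only wells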
# Target sequence (P11712 whole entry, looked up): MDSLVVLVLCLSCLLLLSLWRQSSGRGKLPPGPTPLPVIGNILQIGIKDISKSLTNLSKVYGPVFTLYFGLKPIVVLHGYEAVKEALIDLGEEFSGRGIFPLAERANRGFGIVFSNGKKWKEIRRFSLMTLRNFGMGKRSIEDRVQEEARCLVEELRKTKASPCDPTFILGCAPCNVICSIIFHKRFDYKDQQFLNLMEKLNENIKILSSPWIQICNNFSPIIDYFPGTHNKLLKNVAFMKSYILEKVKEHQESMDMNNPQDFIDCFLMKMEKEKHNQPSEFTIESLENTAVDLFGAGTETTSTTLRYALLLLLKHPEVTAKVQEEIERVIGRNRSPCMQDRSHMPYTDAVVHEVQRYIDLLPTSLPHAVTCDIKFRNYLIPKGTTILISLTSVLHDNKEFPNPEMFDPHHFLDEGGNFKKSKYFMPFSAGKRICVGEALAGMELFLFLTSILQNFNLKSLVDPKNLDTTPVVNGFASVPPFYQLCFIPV
# CYP2C19 act – activators of human cytochrome P450 2C19; P33261; 96,000 tested, under 10 active; AID 1025; recombinant CYP2C19, luciferin-H EGE luminescence; stronger effect = higher value; 0 = fully inhibited enzyme, 1 = untreated enzyme; activation factor at 5 µM;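 active = activation factor of at least 2 at 5 µM in the primary screen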;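 also: 0 = wells with 2.5 mM tranylcypromine and 1 = vehicle-only wells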
# CYP2C9 inhib – human CYP2C9 inhibition; P11712; CYP2C9 Supersomes, luciferin-H conversion, luminescence; inhibition, % at 5 µM; 96,000 compounds, 20% hits; AID 777;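 active = blocking of liver enzyme CYP2C9 beyond about 50% at 5 µM, limit read from the data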
# CYP2C19 inhib – inhibitors of human CYP2C19; P33261; CYP2C19 Supersomes, luciferin-H EGE luminescence, 30 min; inhibition, % at 5 µM; 96,000 compounds, 21% hits; AID 778;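 active = CYP2C19 inhibition above a set limit at 5 µM in the primary screen, cut at about 50% in these data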;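 also: plate controls were negative control wells for no effect and 2.5 mM tranylcypromine positive control for full effect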
# sEH activator – increases human soluble epoxide hydrolase activity | activation, % at 2 µM | P34913 | 91,000 compounds, 0.04% hits | purified human sEH enzymatic activity, activator screen; in the data active = activation above about 37%
# The depositor's hits bear a star; . = no result given.
SMILES,sEH inhibitor,CYP2C9 activ,CYP2C19 act,CYP2C9 inhib,CYP2C19 inhib,sEH activator
O=C(CSc1ncn[nH]1)N(C1CCCCC1)C1CCCCC1,-4,0.9,0.6,9,42,3
CC(C)(C)c1ccc(S(=O)(=O)N2CCCC2C(=O)NC2=NCCS2)cc1 (centres undefined),9,0.2,0.9,76*,8,-7
COC(=O)c1ccc(C(=O)OCc2nc3cc4ccccc4cc3[nH]2)cc1,-1,.,.,.,.,1
CC1(C)NC(=O)N(CC(O)COc2ccccc2-c2ccccc2)C1=O (centres undefined),-2,0.1,0,87*,99*,3
O=C1C2C3C=CC(C3)C2C(=O)N1c1ccc(Cc2ccncc2)cc1 (centres undefined),-14,0.2,0.3,80*,71*,18
Cc1ccc2c(c1)c(C)c(C)n2CC(O)CN1CCCCC1C (centres undefined),.,0.9,0.3,5,75*,.
CSc1ccc(/C=C/C(=O)c2ccc(NC(=O)C(C)C)cc2)cc1,-12,0.8,0.8,20,16,13
CCCCOc1ccccc1NC(=O)CSc1nnnn1C(C)(C)C,9,0.3,0.4,74*,56*,-8
Cc1ccc(OCn2c(=O)sc3ccccc32)cc1,6,0.6,0.4,38,56*,-3
Cc1cc(=O)[nH]c(SCC(=O)Nc2nc(-c3ccccc3)cs2)n1,-3,0.4,0.8,60*,22,3
N#CCCN(Cc1cccnc1)C(=O)Nc1ccc(Cl)c(Cl)c1,6,0.4,0.1,64*,92*,-5
COC(=O)c1ccc(C(=O)OC)c(NC(=O)CN(c2ccc3c(c2)OCO3)S(C)(=O)=O)c1,-14,0.2,0.1,76*,89*,12
O=C(c1cc2ccccc2o1)N1CCN(S(=O)(=O)c2cccs2)CC1,4,0.7,0.8,29,20,-4
Cn1c(Cl)c(C(=O)Nc2ccccc2)c2ccccc21,-13,1.2,0.8,-16,22,16
O=C(COc1nncc2ccccc12)NCCC1=CCCCC1,9,1,0.6,-4,36,-7
c1cncc(-c2noc(CC3CCCCC3)n2)c1,1,1.1,0.2,-9,80*,-4
COCCn1c(SCCCc2ccccc2)nc2c1c(=O)[nH]c(=O)n2C,.,0.4,0.6,59*,43,.
Cc1noc(/C=C/NCc2cccnc2)c1S(=O)(=O)N(C)CC(=O)N1CCc2ccccc21,-5,0.2,0.8,78*,17,4
COc1cccc(N=c2oc3c(C)ncc(CO)c3cc2C(=O)Nc2ccccc2OC)c1,11,0.2,0.8,77*,22,-9
CCC(C)(C)NC(=O)Cc1ccc(OC)c(OC)c1,-3,0.9,0.7,10,27,3
CCOC(=O)c1ccc(NC(=O)CC2C(=O)N(c3ccc(F)cc3)C(=O)N2CCC(C)C)cc1 (centres undefined),1,0.6,0.5,43,54*,0
CC(/C=C/c1ccc2c(c1)OCO2)=N/NC(=O)CNc1ccc(C)cc1,47,.,.,.,.,-45
O=C(NCc1cccs1)C(Cc1ccccc1)NS(=O)(=O)c1cccs1 (centres undefined),-5,.,.,.,.,2
CCCCOCC(O)Cn1c(C)nc2ccccc21 (centres undefined),6,0.9,0.5,13,46,-7
O=C(NCCN1CCOCC1)c1cnn2c(-c3ccccc3)cc(-c3ccccc3)nc12,-13,0.6,0.4,36,57*,13
SMILES,sEH inhibitor,CYP2C9 activ,CYP2C19 act,CYP2C9 inhib,CYP2C19 inhib,sEH activator
O=C(NCCc1csc(-c2cccnc2)n1)c1ccc(Br)o1,.,0.6,0.5,42,52*,.
Cn1c(N)c(C(=O)COC(=O)C2(c3cccc(F)c3)CCCC2)c(=O)n(C)c1=O,1,0.6,0.8,36,19,-2
COc1ccccc1NC(=O)CSc1nc(C)c2c(c1C#N)CCCC2,-10,0.8,0.8,19,22,9
Cc1occc1-c1nnc(SCC(=O)Nc2ccccc2)n1CCc1ccccc1,-8,0.2,0.1,85*,92*,8
COc1ccc(-c2cc(C(=O)NCCCn3ccnc3)no2)cc1OC,7,0.5,0.3,50*,65*,-10
CCOP(=O)(c1c(F)c(F)c(F)c(F)c1F)C(O)c1ccccc1 (centres undefined),0,0.8,0.6,17,36,0
COc1ccc(N2CCC(CNS(=O)(=O)c3cccc(C(F)(F)F)c3)C2)cc1 (centres undefined),-5,0.7,0.7,35,26,9
CC(C)(C)c1ccc(C(=O)NCCC(=O)N2CCN(c3ncccn3)CC2)cc1,-14,0.8,1.1,17,-14,13
O=S(=O)(/N=C(\Sc1ccccc1)c1ccccc1)c1ccc(Cl)cc1,.,0.4,0.8,62*,16,.
O=C(O)C1CC=CCC1C(=O)Nc1cccc(C(=O)N2CCCCC2)c1 (centres undefined),-5,1.3,1.2,-27,-20,8
O=C1c2cccnc2Nc2ccccc2N1CCCF,2,1.2,1.1,-16,-5,0
Cn1cccc1CC(=O)N/N=C\c1cccs1,11,0.9,0.8,9,21,-9
COCCn1nnnc1C(c1ccc(C)cc1)N1CCN(Cc2ccc3c(c2)OCO3)CC1 (centres undefined),.,0.5,0.5,51*,48,.
CCCC(=O)Nc1ccc(C(=O)NNC(=O)c2ccccc2Br)cc1,-4,0.8,0.9,22,8,6
COC(=O)c1ccccc1NC(=O)C1CCN(C(=O)c2ccc(OC)cc2)CC1,4,0.7,0.5,30,50*,-7
Cc1ccc(-c2nnnn2CS(=O)(=O)c2ccccc2)cc1,6,1.7,0.3,-74,68*,-8
CC(C)CCNC(=O)CN(Cc1ccc2c(c1)OCO2)C(=O)Cn1nnc(-c2cccs2)n1,23,0.1,0.5,92*,48,-23
Cc1ccc(S(=O)(=O)NCC(=O)N(CC(=O)NC2CCCC2)c2ccc3c(c2)OCCO3)cc1,.,0.4,0.5,61*,48,.
CCOC(=O)CCCn1c(C)nc(=O)c(-c2ccccc2)c1C,.,1,1,-2,-2,.
CCOc1ccc2[nH]c3c(N4CCN(c5ccccn5)CC4)ncnc3c2c1,-6,0.3,0.2,69*,80*,5
O=C(CN1CCN(Cc2ccccc2Cl)C1=O)NCC1CCCO1 (centres undefined),3,1.5,1,-47,0,1
